# Assay results: the supplement of paper PMC8728848
# The entries come from a sample that favours the strongest signals as a whole.
# B1: CvGal2 (Crassostrea virginica) (protein)
# chain: MGSSHHHHHHSSGLVPRGSHMRIREAGKRKDTTKVYQIPDGLFPGQQVMLRGRVPWGSKSFSINFSATPRMGEGDILFHLNPRPSEGVCIRNALLNGSWGAEEKWQPYFPFDDGRSFSVKIEVTNDAFRTFVNGRPFVDFLHRTDFRAGKYLTLREGAEYYDVIFQSKPNIPLTTAIHNGMRIGKTIRIRGMCTAQDGFAINFNDNRNNIYFHFNARPAQRTVVRNSYFGSWGNEETAISKEFPFYPFLYFYASFVCMEDKFAVYVNDEHFIDFAHRGNPNNISVLQIKGSVNVLDTECLEPMGEDAMTEVDSGLENGDLFVLNGLMTERGKTFAVNFLNGFTENDDIALHFNPRKSTGEVVLNSRYGGAWQSEEKVALPGVFWSNRPLQVKVETKRNKFKIYVNGVDLAKYKIRGNVEDVHAVQVKGDVFLLETLLLKRLMKPVWERLTGGIRPGTWVTLQGTPKKNWQQFVVNFALDDTLDGDIAFHFNVRRGARQVVRNHRQSGAWGREETVTPFFAFDSEATFEIVFFVKEEKFLIYFNGKLFFEFVHRVPVERITHIYMDGDCNFYEPEVVI
# Columns and labels:
# Assay in all cases: glycan array binding signal (z-score within array); higher = stronger binding
# Conditions in all cases: glycan notation: IUPAC condensed, linker removed
# [1] = target: Fuc(a1-2)Gal(b1-3)GalNAc(a1-3)[Fuc(a1-2)]Gal(b1-4)GlcNAc
# Outline: (§1)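 Arrays were curated from the Consortium for Functional Glycomics database, 3228 in total, and kept only where the protein sequence was available. Binding is expressed as a within-array Z-score. This score was averaged across arrays of the same protein sequence at different concentrations or buffers and across linkers, and negative values can be read as non-binding.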
# [2] = target: Fuc(a1-2)[Gal(a1-3)]Gal(b1-3)GlcNAc(b1-2)Man(a1-3)[Fuc(a1-2)[Gal(a1-3)]Gal(b1-3)GlcNAc(b1-2)Man(a1-6)]Man(b1-4)GlcNAc(b1-4)GlcNAc
# Outline: as §1
# [3] = target: Fuc(a1-2)[Gal(a1-3)]Gal(b1-4)Glc
# Outline: as §1
# [4] = target: Fuc(a1-2)[Gal(a1-3)]Gal(b1-4)GlcNAc
# Outline: as §1
# [5] = target: Fuc(a1-2)[Gal(a1-3)]Gal(b1-4)GlcNAc(b1-2)Man(a1-3)[Fuc(a1-2)[Gal(a1-3)]Gal(b1-4)GlcNAc(b1-2)Man(a1-6)]Man(b1-4)GlcNAc(b1-4)GlcNAc
# Outline: as §1
# [6] = target: Fuc(a1-2)[GalNAc(a1-3)]Gal(b1-3)GlcNAc(b1-2)Man(a1-3)[Fuc(a1-2)[GalNAc(a1-3)]Gal(b1-3)GlcNAc(b1-2)Man(a1-6)]Man(b1-4)GlcNAc(b1-4)GlcNAc
# Outline: as §1
# [7] = target: Fuc(a1-2)[GalNAc(a1-3)]Gal(b1-3)GlcNAc(b1-3)GalNAc
# Outline: as §1
# [8] = target: Fuc(a1-2)[GalNAc(a1-3)]Gal(b1-4)GlcNAc(b1-2)Man(a1-3)[Fuc(a1-2)[GalNAc(a1-3)]Gal(b1-4)GlcNAc(b1-2)Man(a1-6)]Man(b1-4)GlcNAc(b1-4)[Fuc(a1-6)]GlcNAc
# Outline: as §1
# [9] = target: Fuc(a1-2)[GalNAc(a1-3)]Gal(b1-4)GlcNAc(b1-3)Gal(b1-4)GlcNAc
# Outline: as §1
# [10] = target: Fuc(a1-2)[GalNAc(a1-3)]Gal(b1-4)GlcNAc(b1-3)Gal(b1-4)GlcNAc(b1-3)Gal(b1-4)GlcNAc
# Outline: as §1
# [11] = target: Fuc(a1-2)[GalNAc(a1-3)]Gal(b1-4)GlcNAc(b1-3)[Fuc(a1-2)[GalNAc(a1-3)]Gal(b1-4)GlcNAc(b1-6)]GalNAc
# Outline: as §1
# [12] = target: Fuc(a1-2)[GalNAc(a1-3)]Gal(b1-4)[Fuc(a1-3)]GlcNAc(b1-3)GalNAc
# Outline: as §1
# [13] = target: Fuc(a1-3)[Gal3S(b1-4)]GlcNAc
# Outline: as §1
# Gal(b1-3)Gal(b1-4)GlcNAc = target: Gal(b1-3)Gal(b1-4)GlcNAc
# Outline: as §1
# [14] = target: Gal(b1-3)GalNAc(a1-3)[Fuc(a1-2)]Gal(b1-4)Glc
# Outline: as §1
# [15] = target: Gal(b1-3)GalNAc(a1-3)[Fuc(a1-2)]Gal(b1-4)GlcNAc
# Outline: as §1
# [16] = target: Gal(b1-3)GlcNAc(b1-3)Gal(b1-4)GlcNAc(b1-3)Gal(b1-4)GlcNAc(b1-2)[Gal(b1-3)GlcNAc(b1-3)Gal(b1-4)GlcNAc(b1-3)Gal(b1-4)GlcNAc(b1-6)]Man(a1-6)[Gal(b1-3)GlcNAc(b1-3)Gal(b1-4)GlcNAc(b1-3)Gal(b1-4)GlcNAc(b1-2)Man(a1-3)]Man(b1-4)GlcNAc(b1-4)[Fuc(a1-6)]GlcNAc
# Outline: as §1
# [17] = target: Gal(b1-3)GlcNAc(b1-3)Gal(b1-4)GlcNAc(b1-6)[Gal(b1-3)GlcNAc(b1-3)]Gal(b1-4)Glc
# Outline: as §1
# [18] = target: Gal(b1-3)[Fuc(a1-4)]GlcNAc(b1-2)Man(a1-3)[Gal(b1-3)[Fuc(a1-4)]GlcNAc(b1-2)Man(a1-6)]Man(b1-4)GlcNAc(b1-4)[Fuc(a1-6)]GlcNAc
# Outline: as §1
# [19] = target: Gal(b1-4)GlcNAc(b1-2)Man(a1-3)[GlcNAc(b1-2)Man(a1-6)]Man(b1-4)GlcNAc(b1-4)GlcNAc
# Outline: as §1
# [20] = target: Gal(b1-4)GlcNAc(b1-3)Gal(b1-4)GlcNAc(b1-2)Man(a1-3)[Gal(b1-4)GlcNAc(b1-3)Gal(b1-4)GlcNAc(b1-2)Man(a1-6)]Man(b1-4)GlcNAc(b1-4)[Fuc(a1-6)]GlcNAc
# Outline: as §1
# [21] = target: Gal(b1-4)GlcNAc(b1-3)Gal(b1-4)GlcNAc(b1-3)Gal(b1-4)GlcNAc(b1-3)Gal(b1-4)GlcNAc(b1-2)Man(a1-3)[Gal(b1-4)GlcNAc(b1-3)Gal(b1-4)GlcNAc(b1-3)Gal(b1-4)GlcNAc(b1-3)Gal(b1-4)GlcNAc(b1-2)Man(a1-6)]Man(b1-4)GlcNAc(b1-4)[Fuc(a1-6)]GlcNAc
# Outline: as §1
# Gal3S(b1-4)Glc6S = target: Gal3S(b1-4)Glc6S
# Outline: as §1
# GalNAc4S6S(b1-4)GlcNAc = target: GalNAc4S6S(b1-4)GlcNAc
# Outline: as §1
# GlcA(b1-3)GlcNAc = target: GlcA(b1-3)GlcNAc
# Outline: as §1
binder,measurement,setting,value
B1,glycan array binding signal (z-score),[1],4.44
same,glycan array binding signal (z-score),[2],5.23
same,glycan array binding signal (z-score),[3],4.03
same,glycan array binding signal (z-score),[4],2.16
same,glycan array binding signal (z-score),[5],7.14
same,glycan array binding signal (z-score),[6],4.12
same,glycan array binding signal (z-score),[7],0.97
same,glycan array binding signal (z-score),[8],3.72
same,glycan array binding signal (z-score),[9],3.77
same,glycan array binding signal (z-score),[10],4.33
same,glycan array binding signal (z-score),[11],6.77
same,glycan array binding signal (z-score),[12],-0.333
same,glycan array binding signal (z-score),[13],-0.329
same,glycan array binding signal (z-score),Gal(b1-3)Gal(b1-4)GlcNAc,0.538
same,glycan array binding signal (z-score),[14],3.35
same,glycan array binding signal (z-score),[15],4.05
same,glycan array binding signal (z-score),[16],2.77
same,glycan array binding signal (z-score),[17],4.4
same,glycan array binding signal (z-score),[18],-0.33
same,glycan array binding signal (z-score),[19],-0.329
same,glycan array binding signal (z-score),[20],-0.175
same,glycan array binding signal (z-score),[21],-0.126
same,glycan array binding signal (z-score),Gal3S(b1-4)Glc6S,0.689
same,glycan array binding signal (z-score),GalNAc4S6S(b1-4)GlcNAc,-0.33
same,glycan array binding signal (z-score),GlcA(b1-3)GlcNAc,-0.318
